Rab9 prom act = activates the Rab9 promoter | AID 485297 | Huh7 Rab9 promoter-luciferase reporter, luminescence, 24 h | Potency, µM (doses to about 9.22 µM), for the others: top-dose activation, negative = inhibition, actives largely listed as activators | actives 2.8% (n = 320,000); note: % of control where 0% means no effect; nearly all actives have a fitted effect of over 60% in size
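Quantitative HTS format; Huh7 Rab9-luciferase reporter cells (1500/well) receive compound 2 h post-plating, incubate 24 h at 37 °C, then get luciferase reagent for 10 min before luminescence reading.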
ELG1 genotoxic = genotoxicity induction in ELG1-luciferase HEK293T cells; HEK293T ELG1-luciferase reporter, luminescence, 16 h; Potency, µM (highest dose often 46 µM), for inactives: at the highest dose activity change, positive = activation, hits mostly activators; actives 1.3% (n = 330,000); AID 504466; note: % of control where 0% means no effect; nearly all actives have a fitted effect of over 60% in size
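16 hr compound incubation (37 °C, 5% CO2) of HEK293T cells carrying luciferase-tagged ELG1; luciferase then measured by ONE-Glo luminescence after 30 min at RT.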
FLuc counter = firefly luciferase modulation, counter-screen for miR-21 project | P08659 | purified FLuc, Km substrates, luminescence inhibition | Potency, µM (series often up to 57.5 µM), without a hit: top-dose activity change, negative = inhibition, usual class: inhibitors | actives 6.9% (n = 360,000) | AID 588342;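 note: plate controls were vehicle for no effect and reference inhibitor for full effect; nearly all actives have a fitted effect of over 55% in size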
Target sequence (P08659 whole entry, looked up): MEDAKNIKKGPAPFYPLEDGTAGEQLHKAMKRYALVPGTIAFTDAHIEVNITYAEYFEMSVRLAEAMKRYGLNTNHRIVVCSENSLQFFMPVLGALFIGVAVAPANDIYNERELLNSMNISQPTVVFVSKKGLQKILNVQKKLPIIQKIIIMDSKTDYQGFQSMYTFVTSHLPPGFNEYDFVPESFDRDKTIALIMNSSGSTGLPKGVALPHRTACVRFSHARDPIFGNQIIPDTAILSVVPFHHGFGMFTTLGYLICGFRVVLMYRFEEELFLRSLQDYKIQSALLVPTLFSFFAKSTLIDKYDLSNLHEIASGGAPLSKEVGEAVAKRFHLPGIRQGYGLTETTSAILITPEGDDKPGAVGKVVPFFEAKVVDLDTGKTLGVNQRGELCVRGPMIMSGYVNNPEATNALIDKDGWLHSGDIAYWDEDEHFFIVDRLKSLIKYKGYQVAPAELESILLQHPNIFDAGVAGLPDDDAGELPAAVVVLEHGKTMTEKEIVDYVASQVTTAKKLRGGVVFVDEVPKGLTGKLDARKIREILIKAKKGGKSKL
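Biochemical qHTS of compounds, final roughly 60 µM downward over six points, against 10 nM purified firefly luciferase using Km concentrations of substrates (10 uM D-luciferin, 10 uM ATP) in Tris acetate pH 7.5 buffer; luminescence output.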
NPC1 prom act = NPC1 promoter activation; Huh7 NPC1 promoter luciferase reporter, 24 h; actives 2.4% (n = 320,000); Potency, µM (series often up to 9.22 µM), for the others: top-dose activation, actives largely listed as activators; note: % of control where 0% means no effect; nearly all actives have a fitted effect of over 60% in size
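Huh7 reporter cells (NPC1 promoter driving luciferase) are dosed with compound for 24 h at 37 °C, 5% CO2; luciferase detection reagent is then added and luminescence measured after 10 min at ambient temperature.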
ELG1 DNA repair = inhibitors of ELG1-dependent DNA repair in HEK293T cells. HEK293T ELG1-luciferase reporter, luminescence, 16 h; DNA damage induced by 5-fluorouridine. Potency, µM (doses to about 46.1 µM), for the others: at the top dose activity change, negative = inhibition, most hits filed as inhibitors. actives 2.3% (n = 330,000). AID 504467; note: % is set by controls: 0 for no effect and ±100 for the full control effect; nearly all actives have a fitted effect of over 55% in size
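Cells (2,000 per well) received 5-fluorouridine plus test compound or DMSO and were incubated 16 hr at 37 °C, 5% CO2. Luciferase activity was read by luminescence 30 min after ONE-Glo addition; signal suppression marked inhibition of damage-induced ELG1 function.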
SMN2 splice enh = enhancers of SMN2 splice variant expression; actives 2.8% (n = 210,000); AID 1458; HEK293 SMN2-luciferase splicing reporter, luminescence, 30-36 h; Potency, µM (series often up to 46.1 µM), for inactives: top-dose activity change, positive = activation, actives largely listed as activators; note: % of control where 0% means no effect; nearly all actives have a fitted effect of over 55% in size
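qHTS luciferase splicing reporter: luminescence rises when SMN2 exon 7 is included in transfected HEK293 cells. Compound exposure lasted 30-36 h at 37C, with 4.5 mM final sodium butyrate as control, followed by a ONE-Glo read.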
* marks the source's active call; other numbers are inactive results; [ ] = another dose, or the depositor's remark. In the library only some 9.2% were active in any assay of this set; here they are far more common. Calls come from the whole dose curve; as a rule, active = well fitted curve in the direction sought with a large enough effect; inconclusive = small, poorly fitted or top-dose-only effect, or another doubt; inactive = no such curve, though single readings can be large; an effect the other way counts as inactive or inconclusive. Potency is the fitted concentration of half-maximal effect.

Brc1ccc(N=NNc2ccccc2)cc1 was read as Rab9 prom act inconclusive, ELG1 genotoxic inconclusive, FLuc counter 6.01µM*, NPC1 prom act inconclusive and ELG1 DNA repair inconclusive.
`CCN1CCN(C(=O)c2cc3cc(F)ccc3[nH]2)CC1` gave Rab9 prom act -2.6%, ELG1 genotoxic 0.8%, FLuc counter -15.4%, NPC1 prom act 0.6% and ELG1 DNA repair 13.9%.
CC(C)c1ccc(CNc2ccc3c(c2)ncn3C)cc1 was read as Rab9 prom act 3.55µM*, ELG1 genotoxic 9.5%, FLuc counter 15.1µM*, NPC1 prom act 3.16µM* and ELG1 DNA repair inconclusive.
Screening CCOC(=O)N1CCN(C(=O)CSc2nnc(-c3ccc(C(C)(C)C)cc3)o2)CC1 returned Rab9 prom act -0.6%, ELG1 genotoxic 0.5%, FLuc counter 3.38µM*, NPC1 prom act -0.8%, ELG1 DNA repair -8.1% and SMN2 splice enh -11.5%.
For CC(=O)O[C@H]1CC[C@]2(C)C(=CC[C@H]3[C@H]4C[C@H]5O[C@]6(CC[C@H](C)CN6)[C@H](C)[C@@H]5[C@]4(C)CC[C@@H]32)C1 the results were SMN2 splice enh -1.5%[9.22 µM].
Cc1ccc(C)c(CSc2nc3[nH]ncc3c(=O)[nH]2)c1 was read as Rab9 prom act -20.2%, ELG1 genotoxic -14.1%, FLuc counter -3.6%, NPC1 prom act -28.8%, ELG1 DNA repair inconclusive and SMN2 splice enh -10.1%.
COc1ccc(/C=N/Nc2nc(N3CCCCC3)nc(N3CCCCC3)n2)cc1[N+](=O)[O-] was read as Rab9 prom act -5.9%, ELG1 genotoxic -8.1%, FLuc counter -5.9%, NPC1 prom act -1.6%, ELG1 DNA repair inconclusive and SMN2 splice enh -8.6%.
COCC(C)N=C1NN=C(c2cc(C)n(Cc3ccccc3Cl)c2C)CS1 (configuration not stated) was read as Rab9 prom act inconclusive, ELG1 genotoxic inconclusive, FLuc counter 7.57µM*, NPC1 prom act inconclusive, ELG1 DNA repair inconclusive and SMN2 splice enh -16.4%.
`CCOC(=O)c1[nH]c2ccc(C)cc2c1NC(=O)CN1CCCCC1` gave Rab9 prom act 1.2%, ELG1 genotoxic -7.6%, FLuc counter 0.7%, NPC1 prom act 1.4%, ELG1 DNA repair inconclusive and SMN2 splice enh 4.9%.
CC(C)NC(=O)N(C)C[C@H]1Oc2ccc(NC(=O)C3CCCCC3)cc2C(=O)N([C@H](C)CO)C[C@@H]1C was read as ELG1 genotoxic 3.6% and ELG1 DNA repair inconclusive.
C=CCn1c(SCc2nc3cc(C(=O)OC)ccc3c(=O)[nH]2)nc2sc(CC)cc2c1=O was read as Rab9 prom act 1.2%, ELG1 genotoxic -0.6%, FLuc counter 0.9%, NPC1 prom act -3.3%, ELG1 DNA repair 8.2µM* and SMN2 splice enh -4.9%.
`Cc1cc(C(=O)N/N=C/c2cccc(OC(=O)c3ccco3)c2)n[nH]1` gave Rab9 prom act 7.8%, ELG1 genotoxic 8.2%, FLuc counter 16.9µM*, NPC1 prom act 2.4%, ELG1 DNA repair inconclusive and SMN2 splice enh inconclusive.
Nc1nc(SCC(=O)Nc2ccccc2)[nH]c(=O)c1-c1ccccc1 was read as Rab9 prom act 7.3%, ELG1 genotoxic -3.9%, FLuc counter -2.4%, NPC1 prom act -0.9%, ELG1 DNA repair -4.6% and SMN2 splice enh -4.9%.
`Cc1cc(Nc2nc3ccccc3nc2Cl)n(-c2ccc([N+](=O)[O-])cc2)n1` gave Rab9 prom act -5.8%, ELG1 genotoxic -11.9%, FLuc counter -1.7%, NPC1 prom act -6.4%, ELG1 DNA repair 20.6µM* and SMN2 splice enh -73.3%.
Cc1ccc(S(=O)(=O)C(CNC(=O)C(=O)NCc2ccc(Cl)cc2)c2ccco2)cc1 (configuration not stated) was read as FLuc counter -4.2%.
`Cn1c(SCc2c(F)cccc2Cl)nnc1-c1cccs1` gave Rab9 prom act 2.24µM*, ELG1 genotoxic 13µM*, FLuc counter 15.1µM*, NPC1 prom act inconclusive, ELG1 DNA repair inconclusive and SMN2 splice enh 20µM*.
For COc1ccc(OC)c(NC(=O)CSc2nncc3ccc(OC)c(OC)c23)c1 the results were Rab9 prom act -2.7%, ELG1 genotoxic -11.2%, FLuc counter -2.3%, NPC1 prom act 0.6% and ELG1 DNA repair 20.6µM*.
O=C(c1ccc(Cl)c(S(=O)(=O)N2CCCCC2)c1)N1CCN(Cc2ccccc2)CC1 was read as Rab9 prom act -5.0%, ELG1 genotoxic -5.4%, FLuc counter 0.5%, NPC1 prom act -0.7% and ELG1 DNA repair 18.8%.
For N/C(=N\OC(=O)c1ccc([N+](=O)[O-])cc1)c1ccc(Br)cc1 the results were Rab9 prom act 3.0%, ELG1 genotoxic inconclusive, FLuc counter inconclusive, NPC1 prom act 8.4% and ELG1 DNA repair inconclusive.
Screening Cn1ccnc1SCC(=O)Nc1ccc2c(c1)OC(F)(F)O2 returned Rab9 prom act 11.4%, ELG1 genotoxic 7.5%, FLuc counter -15.7%, NPC1 prom act 5.7%, ELG1 DNA repair 0.0% and SMN2 splice enh 4.7%.
COc1ccc(C2=CC(c3ccc(OC)c(OC)c3)n3nnnc3N2)c(OC)c1 (configuration not stated) was read as Rab9 prom act 1.6%, ELG1 genotoxic -2.3%, FLuc counter -8.0%, NPC1 prom act -1.4% and ELG1 DNA repair inconclusive.
For COC(=O)c1cc2c(C)c(C)c3ccccn3c-2c1C(=O)OC the results were Rab9 prom act 6.1%, ELG1 genotoxic -3.1%, FLuc counter inconclusive, NPC1 prom act -3.7%, ELG1 DNA repair inconclusive and SMN2 splice enh 0.2%.
`O=C(O)c1ccccc1Nc1ccccc1` gave Rab9 prom act 14.0%[46.1 µM], ELG1 genotoxic 1.4%, FLuc counter -11.8%, NPC1 prom act 8.5%[46.1 µM], ELG1 DNA repair 8.8% and SMN2 splice enh -7.6%.
`Cc1nc(NCCOc2ccccc2)sc1C(=O)Nc1ccccc1` gave Rab9 prom act inconclusive, ELG1 genotoxic 27.5%, FLuc counter inconclusive, NPC1 prom act 2.82µM* and ELG1 DNA repair inconclusive.
`CSc1ccccc1NC(=O)c1cc2ncc(Br)cn2n1` gave Rab9 prom act inconclusive, ELG1 genotoxic inconclusive, FLuc counter 8.49µM*, NPC1 prom act 3.9%, ELG1 DNA repair inconclusive and SMN2 splice enh 3.16µM*.
Screening Cc1cc(Cl)ccc1OCC(=O)Nc1ccccc1CO returned Rab9 prom act 15.1%, ELG1 genotoxic inconclusive, FLuc counter 21.3µM*, NPC1 prom act 23.1%, ELG1 DNA repair inconclusive and SMN2 splice enh 25.3%.
`Fc1ccccc1-c1ccc(/C=N/Nc2nc3ccccc3[nH]2)o1` gave Rab9 prom act 3.55µM*, ELG1 genotoxic inconclusive, FLuc counter 0.269µM*, NPC1 prom act inconclusive, ELG1 DNA repair inconclusive and SMN2 splice enh 22.4µM*.

Bioassay records deposited in PubChem by National Center for Advancing Translational Sciences (NCATS).
